Data from PubChem BioAssay AID2676 (National Center for Advancing Translational Sciences (NCATS), 2010).
Among all 370,000 compounds or so, about 1,100 (0.3%) were called active. Another 1% or so got no clear call; they are omitted. The sample holds actives, similar compounds and a random draw of the others, so the mix is not that of the screen. The call rests on the fitted dose curve; in most records, active means well fitted activation curve with a large enough effect; inconclusive means small, poorly fitted or top-dose-only effect; inactive means flat fitted curve, though single readings scatter.

Target: Relaxin receptor 1 (Homo sapiens) (UniProt Q9HBX9)
Test: qHTS Assay for Agonists of the Relaxin Receptor RXFP1; further: nearly all actives have a fitted effect of over 60% in size
Conditions: HEK293T-RXFP1 cAMP TR-FRET, 30 min; series mostly up to 57.5 µM; activation: at the top concentration
Description: NIH Chemical Genomics Center [NCGC] NIH Molecular Libraries Probe Production Centers Network [MLPCN] MLPCN Grant: R03 MH085705-01A1 Assay Submitter (PI): Alexander Agoulnik NCGC Assay Overview: The relaxin hormone is involved in the variety of biological functions in normal tissues and diseases. The role of relaxin is well-established in female reproduction and parturition, mammary gland and endometrial development, maintenance of myometrial quiescence during pregnancy. Relaxin signaling through its G protein-coupled receptor (GPCR) RXFP1 results in ECM remodeling through regulation of collagen deposition, cell invasiveness, proliferation and overall tissue homeostasis. […] Recombinant human relaxin (rhRlx) is currently being tested in clinical trials as a protective agent in congestive heart failure, in treating severe preeclampsia, and as an anti-fibrotic agent in systemic sclerosis. Upon relaxin binding RXFP1 activation leads to the activation of adenylate cyclase (AC) via Gs. cAMP will activate PKA, which phosphorylates many signaling proteins. Thus, detection of cAMP increase is an easy and reliable indication of relaxin receptor activation. To screen for agonists of the relaxin receptor, a HEK293T cell line stably transfected with RXFP1 was used. RXFP1 activation was assayed by changes in cAMP levels as detected with a time-resolved fluorescence energy transfer (TR-FRET) cAMP detection kit.
NCGC Assay Protocol Summary: This is a cell-based assay for cAMP second messenger response to screen for agonists of the RXFP1 receptor. The assay was conducted in the presence of a PDE4 inhibitor (Ro 20174). The cells were lysed and the cAMP levels were measured with a TR-FRET cAMP kit. Presence of cAMP in the cell lysate disrupts binding between the cryptate-labeled anti-cAMP and d2-labeled cAMP pair, leading to a decrease in the TR-FRET signal. Data were normalized to the controls for basal activity (buffer only) and 100% activity (29 nM porcine relaxin). The EC50 values were determined from concentration-response data modeled with the standard Hill equation 1536-well assay protocol for the HEK293 RXFP1 cAMP assay: (1) Add 3 ul HEK293 RXFP1 cell culture. 2000 cells/well in DMEM/F12, 10% FBS, 1x Pen/Strep (dispensed offline with MultiDrop Combi). (2) Incubate 16-24 hr at 37C, 5% CO2. (3) Add 1 ul 400uM Ro20174 in DPBS, 0.05% BSA, 0.005% Tween 20. (3) Add 23 nl compounds in DMSO solution. Final concentration was 0.5 - 58 uM. (4) Incubate 30 min at 37C, 5% CO2. (5) Add 1 ul cAMP-d2 in lysis buffer (HTRF cAMP HiRange kit, CisBio). (6) Add 1 ul anti-cAMP antibody-cryptate in lysis buffer (HTRF cAMP HiRange kit, CisBio). (7) Incubate 30 min at room temperature. (6) Detect the assay plate in a ViewLux plate reader (PerkinElmer) with Ex=320 nm, Em1=615 nm and Em2=665 nm. Keywords: relaxin, RXFP1, RXFP2, G-protein coupled receptor, cAMP, agonist, high throughput screening, MLSMR, MLSCN, NIH Roadmap, qHTS and NCGC
On the % scale 0 is the no-effect control and ±100 the full control effect; potency means the concentration at half of the fitted maximal effect.

Relaxin receptor 1 (Homo sapiens), sequence (Q9HBX9 whole entry, looked up): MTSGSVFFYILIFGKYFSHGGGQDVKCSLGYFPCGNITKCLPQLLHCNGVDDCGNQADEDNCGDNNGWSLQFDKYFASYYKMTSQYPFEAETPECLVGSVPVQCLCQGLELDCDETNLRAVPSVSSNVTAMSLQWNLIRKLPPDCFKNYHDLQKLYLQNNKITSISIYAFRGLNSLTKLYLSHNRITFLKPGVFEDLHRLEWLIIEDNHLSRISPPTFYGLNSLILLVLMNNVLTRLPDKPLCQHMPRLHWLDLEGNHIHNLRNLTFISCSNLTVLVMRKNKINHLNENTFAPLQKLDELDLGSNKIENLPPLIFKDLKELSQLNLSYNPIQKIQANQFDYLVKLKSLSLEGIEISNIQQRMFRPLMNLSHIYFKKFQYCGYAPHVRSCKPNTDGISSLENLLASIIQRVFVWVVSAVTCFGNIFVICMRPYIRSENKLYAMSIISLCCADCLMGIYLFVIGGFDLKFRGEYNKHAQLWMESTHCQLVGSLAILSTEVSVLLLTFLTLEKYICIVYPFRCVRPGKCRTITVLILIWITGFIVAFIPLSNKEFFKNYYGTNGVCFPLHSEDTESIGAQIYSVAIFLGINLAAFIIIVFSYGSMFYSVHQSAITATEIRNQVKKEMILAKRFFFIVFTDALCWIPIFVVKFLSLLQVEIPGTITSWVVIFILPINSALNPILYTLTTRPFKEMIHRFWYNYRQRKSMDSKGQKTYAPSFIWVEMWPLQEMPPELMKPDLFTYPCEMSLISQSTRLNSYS

Row | Compound | activation | Potency
1 | COc1ccc(CCNC(=O)CCCCn2c(=O)c3ccccc3n(Cc3ccccc3C)c2=O)cc1OC | -0.919% (inactive) | –
2 | CCOC(=O)c1ccc(NC(=O)CSc2nc3c([nH]c4ccccc43)c(=O)n2C)cc1 | 1.08% (inactive) | –
3 | NS(=O)(=O)c1ccc(CCNC(=O)CCCCCn2c(=O)[nH]c3ccccc3c2=O)cc1 | 0.989% (inactive) | –
4 | CC(C)(C)C1CCc2c(sc(NC(=O)c3ccccc3F)c2C(=O)N2CCCCC2)C1 (stereo not drawn) | 6.29% (inactive) | –
5 | O=C(CN1CCN(Cc2ccc(Cl)cc2)C1=O)NCc1ccc(F)cc1 | 3.31% (inactive) | –
6 | O=C(COc1ccc2c3c(c(=O)oc2c1)CCC3)NC1CCCCC1 | 3.76% (inactive) | –
7 | Cc1ccc(CCNC(=O)c2ccc3c(c2)nc2n3CCC(C)C2)cc1 (stereo not drawn) | -2.6% (inactive) | –
8 | CCCC(=O)Nc1ncnc2c1ncn2[C@@H]1O[C@@H]2OP(=O)(O)OC[C@H]2[C@H]1OC(=O)CCC | – | 0.631 µM (active)
9 | COc1ccc(Cc2nc3ccc(C(=O)NCc4ccc(OC)cc4OC)cc3o2)cc1 | -1.3% (inactive) | –
10 | O=C(Nc1ccccc1Br)c1cc(CN2CCCC2)on1 | 2.48% (inactive) | –
11 | C#CC(C)(C)NC(=O)CSc1nc2c(c(=O)n(C)c(=O)n2C)n1CCCC | 5.88% (inactive) | –
12 | O=C(CN1C(=O)COc2ccc(S(=O)(=O)N3CCCCCC3)cc21)N1CCN(c2cccc(C(F)(F)F)c2)CC1 | -0.516% (inactive) | –
13 | Cc1nnc(SCc2cccc(Cl)c2)n(N)c1=O | 2.6% (inactive) | –
14 | CCN1CCN(Cc2c(O)ccc3oc(C)c(C(=O)Nc4ccc(C)cc4C)c23)CC1 | 0.265% (inactive) | –
15 | Cc1c(C)n(Cc2ccc(Cl)cc2)c2ccc(C(=O)NCCc3ccc(S(N)(=O)=O)cc3)cc12 | -0.239% (inactive) | –
16 | Cn1c(=O)c2c(SCC(=O)N3CCOCC3)nc(C3CC3)nc2n(C)c1=O | 9.17% (inactive) | –
17 | Cc1ccc(C)n1-c1nnc(N2CCC(C(=O)NCc3ccccc3Cl)CC2)s1 | -1.52% (inactive) | –
18 | COc1ccc(C(=O)COC(=O)Cn2cnc3c2c(=O)n(C)c(=O)n3C)c(OC)c1 | – | 15.8 µM (active)
19 | COc1ccc(-c2noc(-c3ccc(N4CCN(c5ccccc5)CC4)c([N+](=O)[O-])c3)n2)cc1OC | -5.38% (inactive) | –
20 | COc1ccc(C2=NC3(CCCCC3)N(CC(=O)Nc3ccc(C(C)C)cc3)C2=O)cc1 | 0.659% (inactive) | –
21 | Fc1ccc(Nc2nc(SCc3ccccc3Cl)nc3ccccc23)cc1 | -0.424% (inactive) | –

Row | Compound | activation | Potency
22 | CCc1ccc(-n2c(SCc3cc(=O)n4cc(Br)ccc4n3)nc3[nH]ncc3c2=O)cc1 | – | 20 µM (active)
23 | CCCC(=O)Nc1cc2nn(-c3ccccc3)nc2cc1C | 1.57% (inactive) | –
24 | Cc1cc(C)cc(OCC(=O)Nc2nc(-c3ccc(F)cc3)ns2)c1 | 16.4% (inactive) | –
25 | CCOC(=O)c1sc(=NC(=O)/C=C/c2cccs2)n(C)c1C | 2.99% (inactive) | –
26 | COc1ccc(NC(=O)NC(C)c2c(-n3cccc3)sc(C)c2C)cc1OC (stereo not drawn) | 1.3% (inactive) | –
27 | CCOc1ccc(C2C(=O)N(C3CCCCC3)CC(=O)N2CCC2=CCCCC2)cc1OC (stereo not drawn) | 2.13% (inactive) | –
28 | Cc1c(Cl)cccc1NC(=O)Cn1cc(C(=O)c2cccs2)c2ccccc21 | 2.58% (inactive) | –
29 | O=C(Nc1ccc(Br)cc1)c1ccc(Br)c(S(=O)(=O)NCc2ccccc2)c1 | 2.11% (inactive) | –
30 | COc1ccc(S(=O)(=O)NCC(c2ccc(N(C)C)cc2)N2CCCC2)cc1 (stereo not drawn) | 1.24% (inactive) | –
31 | O=C1CN(C(=O)Nc2ccccc2C(F)(F)F)C(c2ccccc2)c2c(sc3c2CCCC3)N1 (stereo not drawn) | -3.54% (inactive) | –
32 | O=C(Oc1ccccc1)Oc1ccc2c(c1)oc(=O)c1ccccc12 | – | 7.94 µM (active)
33 | COc1ccccc1-c1nnc(C2CCN(C(=O)c3ccc(Cl)cc3)CC2)o1 | 3.12% (inactive) | –
34 | CCCn1c(=N)n(CC(O)COc2ccccc2OC)c2ccccc21 (stereo not drawn) | -0.0771% (inactive) | –
35 | COc1ccc(CNC(=O)c2cc3c(=O)[nH]c4ccccc4c3s2)cc1 | 20.9% (inactive) | –
36 | COc1cccc(Cn2c(CNS(=O)(=O)c3ccc(Cl)s3)nc3cccnc32)c1 | 1.25% (inactive) | –
37 | CCOc1ccc(S(=O)(=O)N(CC(=O)NCCSCc2ccc(C)cc2)c2ccccc2)cc1 | 0.384% (inactive) | –
38 | Cc1ccc(CNC(=O)CCc2c(C)nc3nc(CNC(=O)OC(C)(C)C)nn3c2C)cc1 | 0.404% (inactive) | –
39 | Cc1ccccc1CSc1nc(-c2ccccc2)nc2c1Cc1c(CO)cnc(C)c1O2 | 6.11% (inactive) | –
40 | CCCCn1c(SCC(=O)N2CCOCC2)nc2c1c(=O)n(C)c(=O)n2C | – | 15.8 µM (active)
41 | N#Cc1nc(/C=C/c2ccc(F)cc2)oc1NC1CCCCC1 | 17.1% (inactive) | –
42 | COc1ccccc1/C=C/c1nc(C#N)c(NC(C)c2ccccc2)o1 (stereo not drawn) | 17.5% (inactive) | –

Row | Compound | activation | Potency
43 | Cc1ccc(NC(=O)CCCn2c(=O)c3cccn3c3ccccc32)cc1Cl | -3.2% (inactive) | –
44 | Cc1cc2c(cc3c(SCc4nc(-c5ccccc5)oc4C)nnc(C)n32)o1 | 21.8% (inactive) | –
45 | CC(=O)c1ccc(NC(=O)CCc2nc(-c3ccc(C)cc3)no2)cc1 | 5.37% (inactive) | –
46 | Cc1nn(C(=O)c2c(F)cccc2F)c(C)c1S(=O)(=O)N1CCOCC1 | 0.115% (inactive) | –
47 | FC(F)(F)c1cc(Nc2nc3ccccc3c3nncn23)ccc1Cl | 2.38% (inactive) | –
48 | CCN(CC)S(=O)(=O)c1ccc(C(=O)N=c2sc3cccc(OC)c3n2C)cc1 | 3.69% (inactive) | –
49 | CC(=O)N1CCCc2ccc(NS(=O)(=O)c3ccc(F)cc3F)cc21 | -0.645% (inactive) | –
50 | CC1Cc2cc(S(=O)(=O)CCC(=O)Nc3ccc(F)c(Cl)c3)ccc2N1C(=O)C1CC1 (stereo not drawn) | -0.89% (inactive) | –
51 | COc1ccccc1CCNC(=O)CSc1nnc2ccc(-c3cccnc3)nn12 | 21.2% (inactive) | –
52 | O=C(CSc1nccn1-c1ccc(F)cc1)Nc1cccc2ccccc12 | -0.361% (inactive) | –
53 | CC(C)c1ccc(NC(=O)c2ccc(Cn3nc(N4CCN(c5ccccc5)CC4)ccc3=O)o2)cc1 | -0.547% (inactive) | –
54 | COc1ccccc1OCC(=O)Nc1nnc2n1CCS2 | 3.18% (inactive) | –
55 | COc1cccc(-n2cc(C(=O)NCc3cccc(Cl)c3)c3ccccc3c2=O)c1 | 1.08% (inactive) | –
56 | COc1ccc(-c2cn3c(n2)sc2cc(C(=O)Nc4ccccc4F)ccc23)cc1 | 12.7% (inactive) | –
57 | CCN(CC)c1ccc(C2C(C(N)=O)=C(C)Nc3nc(SCc4ccccc4)nn32)cc1 (stereo not drawn) | 3.85% (inactive) | –
58 | O=C(COc1ccc2c3c(c(=O)oc2c1)CCCC3)NCC(O)c1ccccc1 (stereo not drawn) | 25.9% (inactive) | –
59 | Cc1cccc(N2CCN(C(=O)CCn3c(=O)c4cccn4c4cccnc43)CC2C)c1 (stereo not drawn) | 0.827% (inactive) | –
60 | CCOC(=O)CNC(=O)CSc1ccc2nnc(-c3cccnc3)n2n1 | – | 17.8 µM (active)
61 | O=C(CSCc1cnn(-c2ccccc2)c1-n1cccc1)NCc1ccc(Cl)cc1 | 0.103% (inactive) | –
62 | Cc1nn2c(=O)cc(COC(=O)c3cccc(NC(=O)COc4ccccc4Cl)c3)nc2s1 | 0.441% (inactive) | –
63 | O=C(CSc1nccn1C1CCCC1)Nc1cc(C(F)(F)F)ccc1Cl | 1.18% (inactive) | –
